18 compounds from PubChem BioAssay AID1053206 (Broad Institute, 2014) can be followed below.

Values without a mark were called inactive.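 The calls were made as follows: active = compounds lowering delta-delta-Ct, meaning more Pax4 mRNA, with half-max potency at most twice the top tested dose; inconclusive = flat fit dropping 30 to 70 percent, or unreliable fit; inactive = the rest.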

This assay is described as follows: activators of Pax4 gene expression, dose response, mouse alpha TC1 cells, RT-qPCR, cherry-picks (AID 1053206). The following applies: Pax4 mRNA qPCR, 6 days, hits give low values; at 19.5 µM unless noted. Background: In qPCR the cycle at which signal appears reflects the starting amount.
Consider `CN(C)C(=O)c1cccc(-c2ccc(C3[C@@H]4CN(Cc5ccccc5F)C[C@H]3N4)cc2)c1` (stereo partly drawn), for which the max activity (delta-delta-Ct) is 0.001% [at 5 µM].

Regarding `CO[C@@H](CN(C)Cc1cc(F)ccc1F)[C@@H](C)CN(C(=O)Nc1ccc(C(F)(F)F)cc1)[C@H](C)CO`, the max activity (delta-delta-Ct) was -0.501% [at 10 µM].

With `C/C=C/c1ccc(C2[C@@H]3CN(C(=O)Nc4ccc(C(F)(F)F)cc4)C[C@H]2N3)cc1` (stereo partly drawn), the max activity (delta-delta-Ct) is -0.019%.

As to `Fc1cccc(CN2C[C@@H]3N[C@H](C2)C3c2ccc(/C=C/c3ccccc3)cc2)c1` (stereo partly drawn), the max activity (delta-delta-Ct) is -3.37% [at 21 µM].

`CNC[C@@H]1Oc2cc(C#Cc3ccccc3OC)ccc2S(=O)(=O)N([C@H](C)CO)C[C@H]1C`: the max activity (delta-delta-Ct) was -0.002% [at 0.6 µM].

Turning to `C[C@H](CO)N1C[C@H](C)[C@@H](CN(C)Cc2ccccc2)Oc2c(NC(=O)Cc3cn(C)c4ccccc34)cccc2C1=O`, the max activity (delta-delta-Ct) was -0.003% [at 10 µM].

As to `COc1cccc(-c2cccc(-c3nc(C(=O)Nc4ccc(-c5ccccc5)cc4)cc4c3[C@@H](CCO)N(S(=O)C(C)(C)C)C4)c2)c1` (stereo partly drawn), the max activity (delta-delta-Ct) was -0.152%.

As for `C/C=C/c1ccc([C@H]2[C@@H](CO)N3C(=O)CN(Cc4ccc(F)cc4)C[C@@H]23)cc1`, the max activity (delta-delta-Ct) is -0.008% [at 0.16 µM].

On to `Cc1cccc(-c2ccc(C3[C@@H]4CN(Cc5cccc(F)c5)C[C@H]3N4)cc2)c1` (stereo partly drawn), for which the max activity (delta-delta-Ct) was -2.82%.

As for `Cc1ccccc1S(=O)(=O)N1C[C@@H]2N[C@H](C1)C2c1ccc(-c2cccc(C#N)c2)cc1` (stereo partly drawn), the max activity (delta-delta-Ct) is -0.001% [at 2.6 µM].

For `COc1cc(CN2C[C@@H]3N[C@H](C2)C3c2ccc(-c3ccc(C#N)cc3)cc2)cc(OC)c1` (stereo partly drawn), the max activity (delta-delta-Ct) was -0.065%.

In the case of `C[C@@H]1CN([C@@H](C)CO)C(=O)Cc2cc(NC(=O)C3CCCCC3)ccc2O[C@@H]1CN(C)Cc1ccc(Cl)c(Cl)c1`, the max activity (delta-delta-Ct) was -0.143% [at 1.2 µM].

With `COc1ccc2c3c(n(C)c2c1)[C@@H](CO)N(CC1CC1)CC31CN(C(=O)c2ccc3c(c2)OCO3)C1`, the max activity (delta-delta-Ct) is -0.004% [at 0.038 µM].

With `COc1ccc(S(=O)(=O)Nc2ccc3c(c2)CC(=O)N([C@H](C)CO)C[C@H](C)[C@H](CN(C)Cc2ccc(C(=O)Nc4ccccc4N)cc2)O3)cc1`, the max activity (delta-delta-Ct) was -0.17%.

`C(=C\c1ccc(C2[C@@H]3CN(Cc4ccc5c(c4)OCO5)C[C@H]2N3)cc1)/c1ccccc1` (stereo partly drawn): the max activity (delta-delta-Ct) was -0.457%.

With `N#Cc1cccc(-c2ccc(C3[C@@H]4CN(C(=O)Nc5ccc(C(F)(F)F)cc5)C[C@H]3N4)cc2)c1` (stereo partly drawn), the max activity (delta-delta-Ct) is -0.156%.

Turning to `C[C@H]1CNC(=O)[C@@H](Cc2ccc(C(F)(F)F)cc2)CCn2nncc2COC1`, the max activity (delta-delta-Ct) was 0.001% [at 0.16 µM].

As to `O=S(=O)(c1ccc(F)cc1)N1C[C@@H]2N[C@H](C1)C2c1ccc(/C=C/c2ccccc2)cc1` (stereo partly drawn), the max activity (delta-delta-Ct) was -0.01% [at 10 µM].
